Measured values as given in PubChem BioAssay AID624330 (Southern Research Specialized Biocontainment Screening …, 2012).
Hit rate of the full screen: of about 340,000 compounds, about 2,100 (0.62%) were called active.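 How the source made its calls: active means first-screen hits whose inhibition reached a set limit at any dose in the follow-up dose series; inconclusive means inhibition above the set first-screen limit but never retested; inactive means the rest.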 Not all results are given here. Measured potencies and affinities stand elsewhere.

molecular target: Rac GTPase-activating protein 1 (Homo sapiens) (UniProt Q9H0H5); assay: MgcRacGAP GTPase-activating activity inhibitors, confirmation, biochemical, ADP Hunter fluorescence, primary and confirmatory (AID 624330); settings: MgcRacGAP-stimulated Rac1 GTP hydrolysis, at 30 µM, stronger effect = higher value, GST-tagged Rac1 F28L mutant substrate;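 further: fluorescence reports GDP produced by GAP-driven GTP hydrolysis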
Sequence (Q9H0H5 whole entry, looked up): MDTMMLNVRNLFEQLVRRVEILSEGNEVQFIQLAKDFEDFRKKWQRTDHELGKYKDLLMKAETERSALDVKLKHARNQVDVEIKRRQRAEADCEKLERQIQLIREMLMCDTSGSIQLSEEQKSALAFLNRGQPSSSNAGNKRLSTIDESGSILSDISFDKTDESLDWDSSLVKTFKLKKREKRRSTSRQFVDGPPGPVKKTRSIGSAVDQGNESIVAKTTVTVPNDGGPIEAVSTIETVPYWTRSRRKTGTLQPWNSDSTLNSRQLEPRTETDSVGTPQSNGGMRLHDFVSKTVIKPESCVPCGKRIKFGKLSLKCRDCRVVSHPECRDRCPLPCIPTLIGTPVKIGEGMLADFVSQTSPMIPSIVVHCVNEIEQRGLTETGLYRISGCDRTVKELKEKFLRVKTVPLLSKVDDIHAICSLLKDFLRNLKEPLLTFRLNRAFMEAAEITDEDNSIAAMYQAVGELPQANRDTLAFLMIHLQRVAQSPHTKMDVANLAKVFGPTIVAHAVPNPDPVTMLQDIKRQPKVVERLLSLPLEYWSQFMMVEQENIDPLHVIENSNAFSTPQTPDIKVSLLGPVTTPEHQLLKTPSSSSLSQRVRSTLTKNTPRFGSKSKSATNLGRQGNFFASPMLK

inhibition, inactive:
Cn1c(N)c(C(=O)COC(=O)/C=C/c2ccccc2)c(=O)n(C)c1=O 1.47%, Cc1cnc(NC(=O)CN2CCN(c3ccccn3)CC2)s1 2.02%, CCOc1ccccc1N1CCN(CC(=O)Nc2ncc(C)s2)CC1 5.5%, c1ccc(COc2ncnc3c2ncn3CCCNCC2CCCO2)cc1 (centres undefined) 7.05%, COc1ccccc1OCCCCCCN1CCN(C)CC1 -3.02%, COc1ccccc1OCCCCN1CCCCC1 3.62%, Brc1ccccc1OCCCN1CCOCC1 14.8%, Brc1ccccc1OCCN1CCOCC1 17.5%, COc1cc(C)ccc1OCCOCCOc1c(C)cc(C)cc1Br 3.98%, CCn1c(COc2ccc(=O)n(-c3ccccc3)n2)nnc1SCc1ccccc1C -2.27%, O=C(c1noc2c1CCCCC2)N1CCOCC1 1.03%, CC(C)CC(OC(=O)c1nsc(Cl)c1Cl)C(=O)NCC1CCCO1 (centres undefined) 5.99%, Cc1ccc(S(=O)(=O)N2CCN(c3c([N+](=O)[O-])cc(C(F)(F)F)cc3[N+](=O)[O-])CC2)cc1 6.82%, O=C(Nc1ccc2c(c1)OCO2)C1CCCCC1 6.05%, O=C(NC1CCCCCCC1)c1ccc2c(c1)OCO2 4.04%, CC(C)COC(=O)Cc1c(O)c2ccccc2[nH]c1=O 1.69%, O=C(c1cccnc1)N1CCN(C(=O)c2cccc(Cl)c2)CC1 -2.27%, CN1CCCN(C(=O)c2cccc(Cl)c2)CC1 3.23%, CC(C)CC(CO)N1CCN(C(=O)c2cccc(Cl)c2)CCC1=O (centres undefined) 2.07%, CCOC(=O)C1CCN(C(=O)c2cccc(Cl)c2)CC1 6.23%, COc1ccc(N2C(=O)CC(N3CCN(c4ccc(S(C)(=O)=O)cc4)CC3)C2=O)cc1 (centres undefined) -1.2%, CN(C)c1ccc(P(=O)(OCc2ccccc2)C(O)c2ccccc2F)cc1 (centres undefined) 0.52%, O=C(Nc1ccc(F)cc1)Nc1nnc(COc2ccccc2F)s1 10.4%, CCOc1cc(S(=O)(=O)NCc2cccs2)ccc1Cl 8.13%, CC(=O)NC1=NC(=O)CS1 2.93%, CN(C1=NC(=O)CS1)c1ccc(O)cc1 9.21%, COc1ccc(S(=O)(=O)N2CCC(N3CCCC3)CC2)cc1 21%, Cc1ccc2oc(=O)n(CCOc3ccccc3C)c2c1 0.34%, Cc1c(C(=O)O)cccc1-c1ccc(/C=C2/NC(=O)N(c3ccccc3)C2=O)o1 -7.26%, O=C(O)c1ccccc1-c1ccc(/C=C2\SC(=O)N(c3ccccc3)C2=O)o1 6.66%, O=C(O)c1ccccc1SC1CC(=O)N(c2ccc3c(c2)OCO3)C1=O (centres undefined) -5.78%, N=C1S/C(=C\c2ccc(-c3ccccc3C(=O)O)o2)C(=O)N1c1ccc2c(c1)OCO2 19.7%, COC(=O)c1ccc(Sc2ccccc2NS(=O)(=O)c2ccc(OC)cc2)nc1 7.44%, CC1(c2nnc(-c3cccc(Cl)c3)o2)CC(c2ccccc2F)=NO1 (centres undefined) 5.14%, CCn1nc(C)c(/C=N/NC(=O)c2ccoc2C)c1C 1.28%, O=C1CC(/C=C/c2ccccn2)=Nc2ccccc2N1 -8.85%, CC(C)n1cc(/C=N/Nc2ccc(C(=O)O)cc2)c2ccccc21 24.1%, O=C(O)c1cc(N/N=C/c2ccc(-c3ccccc3)cc2)ccc1Cl 5.89%, O=C(O)c1cc(N/N=C/c2cccc3ccccc23)ccc1Cl 11.3%, COc1ccc2ccccc2c1/C=N/Nc1ccc(Cl)c(C(=O)O)c1 17.1%, CC(C)CC1NC(=O)c2cc3ccccc3cc2-n2c1nc1ccc(Cl)cc1c2=O (centres undefined) 6.29%, COCCCNC(=S)NC1CC2CCCC(C1)N2Cc1ccco1 (centres undefined) 13.1%, COc1ccccc1NS(=O)(=O)c1cc(N)ccc1N1CCCCC1 5.74%, O=C(Nc1ccc(N2CCCC2)c(S(=O)(=O)Nc2cccc(C(F)(F)F)c2)c1)c1cccs1 7.15%, Nc1ccc(N2CCCCC2)c(S(=O)(=O)Nc2ccc(Cl)cc2)c1 3.13%, COc1ccccc1NS(=O)(=O)c1cc(N)ccc1N1CCOCC1 16.4%, O=C(NNC(=O)c1cc2ccccc2cc1O)c1cccs1 3.14%, Cc1cccc(N2CCN(C(=O)C3CCC(=O)N(Cc4ccccc4F)C3)CC2)c1C (centres undefined) -9.79%, CCn1cc(/C=C(\NC(=O)c2ccccc2)C(=O)N2CCOCC2)c2ccccc21 9.74%, Nc1no[n+]([O-])c1-c1ccccc1 7.71%, CCCC(=O)Nc1cc(-c2nc3ncccc3o2)ccc1Cl 6.17%, O=C(O)CCn1cc(C(=O)O)c(-c2ccccc2)n1 9.41%, O=C(O)CCn1cc(/C=C2\NC(=S)N(c3ccccc3)C2=O)c(-c2ccc(Br)cc2)n1 0.36%, O=Cc1cn(CCC(=O)O)nc1-c1cccc(Br)c1 -0.73%, NC(=S)N/N=C/c1cn(CCC(=O)O)nc1-c1cccc(Br)c1 12.2%, Cc1ccc(-c2nn(CCC(=O)O)cc2/C=C\C(=O)c2ccc(Br)cc2)cc1 -9.64%, O=C(O)CCn1cc(/C=C2/NC(=S)N(c3ccccc3)C2=O)c(-c2ccccc2)n1 7.18%, Cc1ccc(C2=NN3C(=O)c4ccccc4C3C2)cc1 (centres undefined) -20.3%, COCCC(=O)N1CCCC(C(=O)c2ccccc2SC)C1 (centres undefined) 1.95%, COc1ccc(-n2nnnc2SCC(=O)Nc2cccc(O)c2)cc1 8.11%, CCOC(=O)C1(Cc2cccc(OC)c2)CCN(Cc2cccc3cnccc23)CC1 -0.92%, O=C(C=Cc1ccco1)N1CCOCC1 8.8%, Cc1ccc(C=C2C=C(c3ccccc3)OC2=O)cc1 11.5%, CN(C)c1ccc(C=C2C=C(c3ccccc3)OC2=O)cc1 -3.66%
